MOR-DOR inv ag: inverse agonists of MOR-DOR heterodimerization, primary screen, cell-based, luminescence. cell-based MOR-DOR heterodimer luminescence, inverse agonism. inhibition, % at 9.3 µM. 0.21% of 340,000 active; in the data active = inhibition above about 22%, passing the limit was not always enough;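 note: 0% = cells with DMSO and 100% = wells without cells with DMSO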
MOR-DOR ag: agonists of OPRM1-OPRD1 heterodimerization, primary screen, cell-based, luminescence | cells | activation, % at 9.3 µM | 0.3% of 340,000 active | AID 504326, 2011;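 note: 0% = vehicle-treated cells and 100% = reference agonist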
HTR5A inv ctr: HTR5A inverse agonists in luminescence cell assay, primary screen, counter-screen for OPRM1-OPRD1 heterodimer inverse agonist project, full-deck HTS; 0.083% of 340,000 active; 5-hydroxytryptamine receptor 5A (Homo sapiens), P47898; inhibition, % at 9.3 µM; HTR5A cell line, inverse agonism; in the data active = inhibition mostly above about 23%, no sharp cut-off; inactive = mostly below about 18%;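 note: 0% = cells with DMSO and 100% = no-cell wells with DMSO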
HTR5A ag: HTR5A agonists in luminescence cell assay, primary screen, counter-screen for OPRM1-OPRD1 heterodimer agonist project, full-deck HTS; cell-based; activation, % at 9.3 µM; 0.61% of 340,000 active; in the data active = activation mostly above about 9.5%, no sharp cut-off; inactive = mostly below about 7.6%;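 note: 0% = cells with vehicle only and 100% = reference agonist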
HTR2A ag: mouse Htr2a agonists via beta-arrestin recruitment, primary screen, cell-based, luminescence. 5-hydroxytryptamine receptor 2A (Mus musculus), P35363. CHO-K1 mHTR2A beta-arrestin complementation; percent of 30 µM serotonin response. AID 624169, 2012. activation, % at 7.6 µM. 0.66% of 360,000 active;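 active = activation above a run cutoff, the mean activation of all tested compounds plus 3 SD, cut at about 14% in these data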;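 note: 0% = plate median of compound wells and 100% = 30 µM serotonin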
Target sequence (P35363 whole entry, looked up): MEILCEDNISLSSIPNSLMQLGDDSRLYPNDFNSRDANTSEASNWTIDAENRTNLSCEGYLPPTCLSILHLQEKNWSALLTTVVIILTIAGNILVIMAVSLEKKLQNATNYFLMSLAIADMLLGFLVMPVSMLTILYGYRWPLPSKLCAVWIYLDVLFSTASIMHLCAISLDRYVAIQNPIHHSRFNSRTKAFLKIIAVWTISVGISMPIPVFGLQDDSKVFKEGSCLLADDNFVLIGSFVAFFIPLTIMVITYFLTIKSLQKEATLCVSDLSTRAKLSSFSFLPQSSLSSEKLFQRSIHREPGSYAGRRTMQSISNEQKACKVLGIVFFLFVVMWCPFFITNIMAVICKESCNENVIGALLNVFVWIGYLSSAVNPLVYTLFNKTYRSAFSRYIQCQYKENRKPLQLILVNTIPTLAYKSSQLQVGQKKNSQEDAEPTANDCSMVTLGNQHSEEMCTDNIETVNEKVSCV
MOR-DOR ag conf: agonists of MOR-DOR heterodimerization, confirmation, cell-based, luminescence | 45% of 830 active | activation, % at 9.3 µM | cells, luminescence complementation | shares compounds with MOR-DOR ag;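 note: 0% = vehicle-treated cells and 100% = reference agonist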
HTR5A ag ctr2: HTR5A agonists in cells, counter-screen for OPRM1-OPRD1 heterodimer agonist project, cell-based, luminescence. shares compounds with MOR-DOR ag. HTR5A agonist counterscreen. activation, % at 9.3 µM. 8% of 830 active; in the data active = activation above about 17%;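 note: 0% = vehicle-treated cells and 100% = reference agonist response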
OPRM1-D1 inv cf: inverse agonists of MOR-DOR heterodimerization, confirmation, cell-based, luminescence | shares compounds with MOR-DOR inv ag | cells expressing OPRM1/OPRD1 heterodimer | inhibition, % at 9.3 µM | 20% of 580 active; in the data active = inhibition above about 32%;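 note: 0% = cells with DMSO and 100% = wells lacking cells with DMSO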
HTR5A inv count: HTR5A inverse agonists, counter-screen for OPRM1-OPRD1 inverse agonist project, cell-based, luminescence | HTR5A-expressing cells, inverse agonism | AID 504914, 2011 | shares compounds with MOR-DOR inv ag | 580 tested, under 10 active | inhibition, % at 9.3 µM; call rule not given here;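 note: 0% = cells with DMSO and 100% = no-cell wells with DMSO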
OPRM1 ag: OPRM1 agonists via beta-arrestin recruitment, confirmation, counter-screen for mouse HTR2A agonist project, cell-based, luminescence, single concentration; shares compounds with HTR2A ag; U2OS OPRM1 beta-arrestin PathHunter; DMSO 0%, DAMGO 9.3 µM 100%; activation, % at 9.3 µM; 5.3% of 2,300 active;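 active = mean activation above the mean of DMSO-only wells plus 3 SD, cut at about 0.5% in these data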
m5-HT2A ag conf: mouse HTR2A agonists, beta-arrestin recruitment, confirmation, cell-based, luminescence, CHO-K1 PathHunter, triplicate; shares compounds with HTR2A ag; activation, % at 7.6 µM; 19% of 2,300 active; DMSO 0%, 30 µM serotonin 100%;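 active = mean activation across triplicates above the hit threshold derived in the original primary screen, cut at about 15% in these data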
The depositor's hits bear a star; i = inactive; nt = not tested or not shown. An excerpt weighted towards active compounds, which were near 1.6% of everything screened. Cut-off read from the data, not from the text of the source, unless noted: active = activation above about 18%; inactive = the rest.

SMILES | MOR-DOR inv ag | MOR-DOR ag | HTR5A inv ctr | HTR5A ag | HTR2A ag | MOR-DOR ag conf | HTR5A ag ctr2 | others
CC(=O)OC1CC(OC2C(O)CC(OC3C(O)CC(OC4CCC5(C)C(CCC6C5CCC5(C)C(C7=CC(=O)OC7)C(O)CC65O)C4)OC3C)OC2C)OC(C)C1OC1OC(CO)C(O)C(O)C1O (stereo not given) | -369 | 72* | -75 | 19* | 5 | 38* | 28*
CC(=O)OC1C=CC2[C@H]3Cc4ccc(O)c5c4[C@@]2(CCN3C)C1O5 (stereo not given in full) | i | 282* | -13 | 6 | -4 | -2 | -1
CCOC(=O)C1(c2ccccc2)CCN(Cc2cccc(C(=O)O)c2)CC1 | -41 | 7 | -8 | -2 | 2 | nt | nt
CCOC(=O)[C@]12Cc3cc(OC)ccc3[C@H]1N(CCC(=O)OC)C(=O)c1cc(OC)ccc12 | nt | nt | nt | nt | 1 | nt | nt
Cc1cc(-c2ccccc2)cc(C)[n+]1Cc1ccccc1 | -299 | 53* | 3 | 3 | 0 | 0 | 1
O=C(CN1CCCCC1)c1ccc(OC(F)F)cc1 | 13 | -2 | -17 | 7 | 1 | nt | nt
CCN(CC)CCCOC(=O)C(OC(C)C)(c1ccccc1)c1ccccc1 | -6 | 1 | 0 | 0 | -25 | nt | nt
CN(C(=O)Cc1ccc(Cl)c(Cl)c1)C(CN1CCCC1)c1cccc(OCC(=O)O)c1 (stereo not given) | -308 | 57* | -4 | 1 | -1 | 37* | -1
C[C@H]1CCC/C=C/[C@@H]2C[C@H](O)C[C@H]2[C@@H](O)/C=C/C(=O)O1 | 42* | -10 | 5 | -1 | 5 | nt | nt | OPRM1-D1 inv cf=-455;HTR5A inv count=-24
CC(=O)OC1CC2(O)C3CCC4CC(O)CCC4(C)C3CCC2(C)C1C1=CC(=O)OC1 (stereo not given) | -356 | 81* | -108 | 28* | 7 | 1 | 62*
N#Cc1c(/N=C/c2ccc(O)cc2O)sc2c1C1CCN2CC1 | 51* | -10 | 7 | -2 | 1 | nt | nt | OPRM1-D1 inv cf=-4;HTR5A inv count=10
O=C(CN1CCCCC1)c1cccc(Br)c1 | 68* | -13 | 3 | -3 | -3 | nt | nt | OPRM1-D1 inv cf=-444;HTR5A inv count=-13
CC1CC2(O)c3no[n+]([O-])c3CCC2N1O (stereo not given) | 25 | -5 | 24 | -2 | 7 | nt | nt
CC1CN(O)C2CCc3c(no[n+]3[O-])C12O (stereo not given) | 31* | -5 | -29 | 3 | 1 | nt | nt | OPRM1-D1 inv cf=-29;HTR5A inv count=3
COc1cc2c3cc1Oc1cc(ccc1O)C[C@@H]1c4c(cc(OC)c(O)c4Oc4ccc(cc4)C[C@H]3N(C)CC2)CCN1C | -189 | 34* | -23 | 11 | -3 | 65* | -4
CC1(C)CC(n2[nH]c(=O)c3c2NC(=O)CSC3c2ccccc2)CCO1 (stereo not given) | 31* | -7 | 11 | 2 | 0 | nt | nt | OPRM1-D1 inv cf=-2;HTR5A inv count=-16
COC(=O)C1=C(c2ccc(OCc3ccccc3)cc2)C[C@@H]2CC[C@H]1N2C(=O)NCc1ccc(F)cc1 | nt | nt | nt | nt | 1 | nt | nt
CCOC(=O)C1(CCCc2ccccc2)CCN(C2CCCC2)CC1 | 11 | -2 | 7 | -3 | 5 | nt | nt
CCCCn1nnnc1C(c1cccs1)N1CCC2(CC1)C(=O)NCN2c1ccccc1 (stereo not given) | nt | nt | nt | nt | 4 | nt | nt
C[C@@H]1O[C@@H](O[C@H]2C[C@@H](O)[C@]3(CO)[C@H]4[C@H](O)C[C@]5(C)[C@@H](C6=CC(=O)OC6)CC[C@]5(O)[C@@H]4CC[C@]3(O)C2)[C@H](O)[C@H](O)[C@H]1O | -386 | 70* | -33 | 30* | -1 | 79* | 6
CC(=O)OC1C(O)C2=C3C4(C)C1C(C)(C)C(=O)CC4C3(O)C(OC(C)=O)C1(CC1C)C2=O (stereo not given) | nt | nt | nt | nt | 5 | nt | nt
C=C1C(=O)OC2CCN3CC=C(COC(=O)C(C)(O)C4(CO4)C1C)C23 (stereo not given) | nt | nt | nt | nt | -5 | nt | nt
CSCCC(c1nnnn1-c1ccc2c(c1)OCCO2)N1CCC(n2c(=O)[nH]c3ccccc32)CC1 (stereo not given) | nt | nt | nt | nt | 6 | nt | nt
Cc1ccc(C2SCC(=O)Nc3c2c(=O)[nH]n3C2CCOC(C)(C)C2)cc1 (stereo not given) | 12 | -3 | 9 | -3 | 0 | nt | nt
CC1OC(OC2C=C3CCC4C(CCC5(C)C(c6ccc(=O)oc6)CCC45O)C3(C)CC2)C(O)C(OC2OC(CO)C(O)C(O)C2O)C1O (stereo not given) | -401 | 92* | -99 | 26* | 15* | 2 | 0 | OPRM1 ag=6.9*;m5-HT2A ag conf=1
CCOC(=O)[C@]12Cc3cc(C)ccc3[C@H]1N(C)C(=O)c1cc(OC)ccc12 | nt | nt | nt | nt | -10 | nt | nt
COc1ccc2c3c1OC1[C@H](O)CCC4[C@@H](C2)N(C)CC[C@]314 (stereo not given in full) | -185 | 46* | -9 | 4 | 3 | 2 | 4
CCOC(=O)C1(CCc2ccccc2)CCN(Cc2ccc(NC(C)=O)cc2)CC1 | i | 293* | 2 | -1 | -3 | 372* | 0
CCCCCN1C(=O)c2cc(OC)ccc2[C@@]2(C(=O)OCC)Cc3cc(Cl)ccc3[C@@H]12 | nt | nt | nt | nt | 0 | nt | nt
CC(O)CNc1ccc([N+](=O)[O-])c2cccnc12 (stereo not given) | 9 | -1 | 8 | -2 | -3 | nt | nt

Source: PubChem BioAssay (The Scripps Research Institute Molecular Screening Center)
